The term AC50 denotes the concentration giving half of the maximal activity seen.

The text below walks through data of PubChem BioAssay (EPA / NIEHS).

Structures are written as SMILES. Calls of active or inactive are those of the source. How the source made its calls: active means hit-call score of the fitted dose curve at least 0.9, where 1 is the maximum; inactive means score below 0.9.

This assay can be described thus: ATG_Ets_CIS: Attagene CIS-FACTORIAL HepG2 Assay for human Erythroblast Transformation Specific (ETS) (AID 2282941). The conditions noted are these: HepG2 ETS cis-reporter transcription, actives raise or lower the signal. Here is the method:
ATG_CIS is a cell-based, multiplexed-readout assay that uses HepG2, a human liver cell line, with measurements taken at 24 hours after chemical dosing in a 24-well plate.ATG_Ets_CIS is one of 52 assay component(s) measured or calculated from the ATG_CIS assay. It is designed to make measurements of mRNA induction, a form of inducible reporter, as detected with fluorescence intensity signals by Reverse transcription polymerase chain reaction (RT-PCR) and Capillary electrophoresis technology.Data from the assay component ATG_Ets_CIS was analyzed into 1 assay endpoint. This assay endpoint, ATG_Ets_CIS, was analyzed with bidirectional fitting relative to DMSO as the negative control and baseline of activity. Using a type of inducible reporter, measures of mRNA for gain or loss-of-signal activity can be used to understand the reporter gene at the transcription factor-level as they relate to the gene ETS1. Furthermore, this assay endpoint can be referred to as a primary readout, because this assay has produced multiple assay endpoints where this one serves a reporter gene function. To generalize the intended target to other relatable targets, this assay endpoint is annotated to the dna binding intended target family, where the subfamily is winged helix-turn-helix.
Human liver HepG2 cells are transiently transfected with multiple reporter transcription units (MRTUs) in 6-well plates using FuGene 6 reagent (Roche; 3 ml FuGene/1 mg DNA). The MRTU constructs are regulated by a cis-regulating element (promoter). […] A major difference between the CIS and TRANS system is that in CIS activities of endogenous TFs are measured, whereas the TRANS assay evaluates changes in activities of exogenous, chimeric NR-Gal4 proteins. […] At the end of 24 hour incubation, total RNA was isolated using TriZol reagent (Invitrogen). The isolated RNA is then reverse-transcribed using oligo(dT) primer and Mo-MLV reverse transcriptase (Invitrogen) with DNAse I (Ambion) treatment for 30 min. The one-tenth of the produced cDNA was amplified by PCR using Taq DNA polymerase (Invitrogen) and two reporter sequence-specific primers. The PCR products were fluorescently labeled by primer extension with 6-arboxyfluorescein (6-FAM) 5'-labeled reporter sequence-specific primer (2 min at 95 C, 20 s at 68 C and 10 min at 72 C) and these products were digested with 5U of HpaI (New England Biolabs) for 2h at 37 C. The fragments were purified using Qiaquick PCR columns (Qiagen), analyzed on an ABI 3130xL genetic analyzer (Applied Biosystems) with peak positions identified by using a set of X-rhodamine (ROX)-labeled MapMarker1000 molecular weight standards (BioVentures). The raw capillary electrophoresis data was processed using Attagraph software (Attagene).
Turning to `CCc1occc(=O)c1O`, the call was inactive.
As to `CC(=O)CC(=O)Nc1ccccc1C`, the compound was called inactive.
Consider `CCC(C)N` (stereo not given), for which the compound was called inactive.
On the same count and under the same terms, with `C=CCNCC=C` the entry was “inactive”; with `CCCC=C(C=O)CC`, “inactive”.
For the compound `C=C[Si](OCCOC)(OCCOC)OCCOC`, the outcome was inactive.
Take `CC(C)c1ccc(O)c(C(C)C)c1`: the outcome was inactive.
Turning to `O=c1c(O)c(-c2ccc(O)cc2O)oc2cc(O)cc(O)c12`, the outcome was inactive.
As for `CCCCCCCCCCCC(=O)N(C)CC(=O)O`, the outcome was inactive.
In the case of `CCCCCCOC(=O)CCCCC(=O)OCCCCCC`, the call was inactive.
Same read-out and setting: for `C[N+](C)(C)CCCNS(=O)(=O)C(F)(F)C(F)(F)C(F)(F)C(F)(F)C(F)(F)C(F)(F)C(F)(F)C(F)(F)F` the value was “inactive”; for `COC(C=C(C)CCC=C(C)C)OC`, “inactive”.
Consider `COC(=O)c1ccc(C(=O)OC)c(C(=O)OC)c1`, for which the result was inactive.
Take `C1CNCCN1`: the outcome was inactive.
`CCCCOC(=O)C(C)CC` (stereo not given): the result was inactive.
`Cc1cc(=O)[nH]c(=O)[nH]1`: the result was inactive.
For the compound `COc1ccc(C(=O)c2ccccc2)c(O)c1`, the compound was called inactive.
Regarding `C=CCOC(=O)c1ccc(C(=O)OCC=C)c(C(=O)OCC=C)c1`, the result was inactive.
With `CC(=O)OC(C)c1ccccc1` (stereo not given), the compound was called inactive.
For `Nc1cccc(N)n1`, the result was inactive.
Take `CCCCC1C(=O)N(c2ccccc2)N(c2ccccc2)C1=O`: the compound was called inactive.
Still for that read-out and setting: with `Cc1ccc2c(c1)CCCN2` the entry was “inactive”.
As for `CCCSSCCC`, the compound was called inactive.
With `CC(C)(CO)C(O)C(=O)NCCCO` (stereo not given), the compound was called inactive.
As for `CC1CCC(=O)C1=O` (stereo not given), the outcome was inactive.
With `CCOC(=O)C1=NN(c2ccc(Cl)cc2Cl)C(C)(C(=O)OCC)C1` (stereo not given), the compound was classed as inactive.
Consider `C=C(C)C(=O)OCC(O)COc1ccc(C(C)(C)c2ccc(OCC(O)COC(=O)C(=C)C)cc2)cc1` (stereo not given), for which the AC50 is 100 µM (active).
For `COC(=O)C=Cc1ccccc1`, the compound was called inactive.
For the compound `C=C(C)C(=O)OCCOC(=O)C(=C)C`, the compound was called inactive.
On the same count and under the same terms, with `O=C(O)/C=C/c1ccccc1` the entry was “inactive”.
With `[Cl][Sc]([Cl])[Cl]`, the compound was called inactive.
Take `CCC(C)c1ccccc1` (stereo not given): the compound was called inactive.
Take `CC(C)(C)C1CCC(=O)CC1`: the call was inactive.
On the same count and under the same terms, for `CC(C)CO` the value was “inactive”; for `CN(C)Cc1cc(CN(C)C)c(O)c(CN(C)C)c1`, “inactive”.
On to `O=C(O)c1cc(O)c2ccccc2c1O`, for which the AC50 was 57.9 µM (active).
`CCOB(OCC)OCC`: the compound was called inactive.
For `CCOC(=O)C1=NOC(c2ccccc2)(c2ccccc2)C1`, the compound was classed as inactive.
In the case of `CO[Si](C)(C)OC`, the compound was classed as inactive.
As for `CC(C)=CCl`, the outcome was inactive.
